According to PubChem BioAssay AID1159580 (chemical genetic matrix, 2015):
About 2,000 (36%) of roughly 5,500 compounds were called active. Another 18% or so got no clear call; they are omitted. This is one part of the list. A number with no mark means an inactive call. Cut-off read from the data, not from the text of the source: active = normalized growth mostly below about 0.91 (no sharp cut-off); inconclusive = no clear call, values can overlap the other calls; inactive = mostly above about 0.92.

Experiment: chemical genetic growth profiling, strain panel (AID 1159580);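 note: tested at 20 µM; growth read once vehicle control cultures reached saturation at 30 °C; 1 = growth at the plate median or of vehicle wells; lower values mean less growth of the strain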
Settings: growth OD

## CC(C)c1nc(N(C)S(C)(=O)=O)nc(-c2ccc(F)cc2)c1/C=C/[C@@H](O)C[C@@H](O)CC(=O)O
S. cerevisiae deletion strains, locus YJR075W, strain HOC1, active compounds read low
  normalized growth: 0.996
S. cerevisiae deletion strains, locus YKL009W, strain mrt4, active compounds read low
  normalized growth: 1.01
S. cerevisiae deletion strains, locus YKL068W, active compounds read low
  normalized growth: 1.03
S. cerevisiae deletion strains, locus YKL085W, strain MDH1 (second series), active compounds read low
  normalized growth: 0.992
S. cerevisiae deletion strains, locus YKL085W, strain MDH1, active compounds read low
  normalized growth: 0.992
S. cerevisiae deletion strains, locus YKL160W, strain elf1, active compounds read low
  normalized growth: 0.994
S. cerevisiae deletion strains, locus YKL190W, strain CNB1, active compounds read low
  normalized growth: 1.01
S. cerevisiae deletion strains, locus YKR001C, strain vps1, active compounds read low
  normalized growth: 1.03
S. cerevisiae deletion strains, locus YKR026C, strain gcn3, active compounds read low
  normalized growth: 1.02
S. cerevisiae deletion strains, locus YKR091W, strain srl3, active compounds read low
  normalized growth: 1.01
S. cerevisiae deletion strains, locus YLL001W, strain dnm1, active compounds read low
  normalized growth: 1.03
S. cerevisiae deletion strains, locus YLL026W, active compounds read low
  normalized growth: 1.01
S. cerevisiae deletion strains, locus YLL041C, strain sdh2, active compounds read low
  normalized growth: 0.9 (active)
S. cerevisiae deletion strains, locus YLR027C, strain aat2, active compounds read low
  normalized growth: 1.01
S. cerevisiae deletion strains, locus YLR039C, strain RIC1, active compounds read low
  normalized growth: 1.31
S. cerevisiae deletion strains, locus YLR058C, strain SHM2, active compounds read low
  normalized growth: 1
S. cerevisiae deletion strains, locus YLR102C, strain apc9, active compounds read low
  normalized growth: 1.02
S. cerevisiae deletion strains, locus YLR113W, strain HOG1, active compounds read low
  normalized growth: 0.232 (active)
S. cerevisiae deletion strains, locus YLR221C, strain rsa3, active compounds read low
  normalized growth: 1.06
S. cerevisiae deletion strains, locus YLR258W, strain gsy2, active compounds read low
  normalized growth: 1.01
S. cerevisiae deletion strains, locus YLR262C, strain YPT6 (second series), active compounds read low
  normalized growth: 1.1
S. cerevisiae deletion strains, locus YLR262C, strain YPT6, active compounds read low
  normalized growth: 1.26
S. cerevisiae deletion strains, locus YLR268W, strain sec22, active compounds read low
  normalized growth: 0.994
S. cerevisiae deletion strains, locus YLR320W, strain mms22, active compounds read low
  normalized growth: 1.01
S. cerevisiae deletion strains, locus YLR330W, strain CHS5, active compounds read low
  normalized growth: 0.999
S. cerevisiae deletion strains, locus YLR342W, strain FKS1 (second series), active compounds read low
  normalized growth: 1.03
S. cerevisiae deletion strains, locus YLR342W, strain FKS1, active compounds read low
  normalized growth: 1.03
S. cerevisiae deletion strains, locus YLR357W, strain rsc2, active compounds read low
  normalized growth: 0.994
S. cerevisiae deletion strains, locus YLR370C, strain arc18, active compounds read low
  normalized growth: 1.03
S. cerevisiae deletion strains, locus YLR371W, strain rom2, active compounds read low
  normalized growth: 1.01
S. cerevisiae deletion strains, locus YLR384C, strain iki3, active compounds read low
  normalized growth: 1
S. cerevisiae deletion strains, locus YLR418C, strain cdc73, active compounds read low
  normalized growth: 1
S. cerevisiae deletion strains, locus YML016C, strain PPZ1, active compounds read low
  normalized growth: 0.999
S. cerevisiae deletion strains, locus YML032C, strain rad52, active compounds read low
  normalized growth: 1.01
S. cerevisiae deletion strains, locus YML120C, strain ndi1, active compounds read low
  normalized growth: 1.02
S. cerevisiae deletion strains, locus YML124C, strain tub3, active compounds read low
  normalized growth: 0.997
S. cerevisiae deletion strains, locus YMR058W, strain fet3, active compounds read low
  normalized growth: 1.02
S. cerevisiae deletion strains, locus YMR078C, strain ctf18, active compounds read low
  normalized growth: 1.01
S. cerevisiae deletion strains, locus YMR125W, strain sto1, active compounds read low
  normalized growth: 1.02
S. cerevisiae deletion strains, locus YMR129W, active compounds read low
  normalized growth: 1.04
S. cerevisiae deletion strains, locus YMR205C, strain PFK2, active compounds read low
  normalized growth: 1.02
S. cerevisiae deletion strains, locus YMR223W, strain ubp8, active compounds read low
  normalized growth: 1.01
S. cerevisiae deletion strains, locus YMR231W, strain pep5, active compounds read low
  normalized growth: 0.958
S. cerevisiae deletion strains, locus YMR263W, strain SAP30, active compounds read low
  normalized growth: 0.994
S. cerevisiae deletion strains, locus YMR307W, strain GAS1, active compounds read low
  normalized growth: 1.01
S. cerevisiae deletion strains, locus YNL067W, strain RPL9B, active compounds read low
  normalized growth: 0.989
S. cerevisiae deletion strains, locus YNL071W, strain lat1, active compounds read low
  normalized growth: 1.01
S. cerevisiae deletion strains, locus YNL128W, strain TEP1, active compounds read low
  normalized growth: 0.988
S. cerevisiae deletion strains, locus YNL153C, strain GIM3, active compounds read low
  normalized growth: 0.989
S. cerevisiae deletion strains, locus YNL183C, strain NPR1, active compounds read low
  normalized growth: 0.0704 (active)
S. cerevisiae deletion strains, locus YNL209W, strain ssb2, active compounds read low
  normalized growth: 1.02
S. cerevisiae deletion strains, locus YNL233W, strain BNI4, active compounds read low
  normalized growth: 0.988
S. cerevisiae deletion strains, locus YNL248C, strain rpa49, active compounds read low
  normalized growth: 1.02
S. cerevisiae deletion strains, locus YNL250W, strain rad50, active compounds read low
  normalized growth: 0.982
S. cerevisiae deletion strains, locus YNL271C, strain bni1, active compounds read low
  normalized growth: 0.976
S. cerevisiae deletion strains, locus YNL298W, strain CLA4, active compounds read low
  normalized growth: 1.02
S. cerevisiae deletion strains, locus YNL307C, strain MCK1, active compounds read low
  normalized growth: 1.02
S. cerevisiae deletion strains, locus YNL322C, strain KRE1 (second series), active compounds read low
  normalized growth: 1.03
S. cerevisiae deletion strains, locus YNL322C, strain KRE1, active compounds read low
  normalized growth: 1
S. cerevisiae deletion strains, locus YNR049C, strain mso1, active compounds read low
  normalized growth: 1.02
S. cerevisiae deletion strains, locus YNR052C, strain pop2, active compounds read low
  normalized growth: 0.929
S. cerevisiae deletion strains, locus YOL006C, strain TOP1, active compounds read low
  normalized growth: 1.01
S. cerevisiae deletion strains, locus YOL012C, strain htz1
  normalized growth: 0.882
S. cerevisiae deletion strains, locus YOL147C, strain pex11, active compounds read low
  normalized growth: 1.01
S. cerevisiae deletion strains, locus YOR001W, strain rrp6, active compounds read low
  normalized growth: 1.01
S. cerevisiae deletion strains, locus YOR061W, strain CKA2, active compounds read low
  normalized growth: 0.994
S. cerevisiae deletion strains, locus YOR069W, strain VPS5, active compounds read low
  normalized growth: 1.01
S. cerevisiae deletion strains, locus YOR070C, strain gyp1, active compounds read low
  normalized growth: 1.01
S. cerevisiae deletion strains, locus YOR080W, strain dia2, active compounds read low
  normalized growth: 1.01
S. cerevisiae deletion strains, locus YOR083W, strain WHI5, active compounds read low
  normalized growth: 0.996
S. cerevisiae deletion strains, locus YOR106W, strain vam3, active compounds read low
  normalized growth: 1.02
S. cerevisiae deletion strains, locus YOR136W, strain idh2, active compounds read low
  normalized growth: 1
S. cerevisiae deletion strains, locus YOR144C, strain elg1, active compounds read low
  normalized growth: 1
S. cerevisiae deletion strains, locus YOR184W, strain ser1, active compounds read low
  normalized growth: 0.997
S. cerevisiae deletion strains, locus YOR231W, strain MKK1, active compounds read low
  normalized growth: 0.124 (active)
S. cerevisiae deletion strains, locus YOR265W, strain rbl2, active compounds read low
  normalized growth: 1.01
S. cerevisiae deletion strains, locus YOR270C, strain vph1, active compounds read low
  normalized growth: 0.975
S. cerevisiae deletion strains, locus YOR290C, strain snf2, active compounds read low
  normalized growth: 1
S. cerevisiae deletion strains, locus YOR316C, strain cot1, active compounds read low
  normalized growth: 1.01
S. cerevisiae deletion strains, locus YPL051W, strain arl3, active compounds read low
  normalized growth: 1.02
S. cerevisiae deletion strains, locus YPL055C, strain LGE1, active compounds read low
  normalized growth: 0.998
S. cerevisiae deletion strains, locus YPL078C, strain atp4, active compounds read low
  normalized growth: 1.02
S. cerevisiae deletion strains, locus YPL106C, strain sse1, active compounds read low
  normalized growth: 1.03
S. cerevisiae deletion strains, locus YPL240C, strain hsp82, active compounds read low
  normalized growth: 0.992
S. cerevisiae deletion strains, locus YPL241C, strain CIN2, active compounds read low
  normalized growth: 1.01
S. cerevisiae deletion strains, locus YPL256C, strain CLN2, active compounds read low
  normalized growth: 0.162 (active)
S. cerevisiae deletion strains, locus YPR119W, strain clb2, active compounds read low
  normalized growth: 0.998
S. cerevisiae deletion strains, locus YPR141C, strain kar3, active compounds read low
  normalized growth: 1.01
S. cerevisiae deletion strains, locus YPR163C, strain tif3, active compounds read low
  normalized growth: 1.01
S. cerevisiae deletion strains, locus YPR167C, strain met16, active compounds read low
  normalized growth: 1
S. cerevisiae deletion strains, strain wtn01, active compounds read low
  normalized growth: 1
S. cerevisiae strains, strain wild type, active compounds read low
  normalized growth: 0.994
